Consider 13 compounds from PubChem BioAssay (NCI).

The panel holds about 83,000 compounds, 20% with a hit somewhere; the sample as a whole holds those more often.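 For each line, cells grew in 96-well plates with the test compound present at a single concentration for 48 hours.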 Values without a mark were called inactive. Active and inactive are the calls of the source. Rule for the calls: active = growth percent below 10; inactive = the rest.

Among the test systems are SR leukemia; RPMI-8226 leukemia; OVCAR-8 ovarian; OVCAR-5 ovarian; OVCAR-4 ovarian; SK-OV-3 ovarian; IGROV1 ovarian; OVCAR-3 ovarian; HS 578T breast; NCI/ADR-RES ovarian.
Holding throughout (assay): NCI-60 one-dose screen, 48 h (100 = growth as untreated, 0 = no growth, -100 = all killed)
What all share (settings): 10 µM unless noted

As for `C=C(C)[C@@H]1CC[C@]2(C(=O)NCCCN(CCC#N)CCC#N)CC[C@]3(C)[C@H](CC[C@@H]4[C@@]5(C)CCC(=O)C(C)(C)[C@@H]5CC[C@]43C)[C@@H]12`, the growth was 108% in the test with SR leukemia; 101% with RPMI-8226 leukemia; 97.9% in the test with OVCAR-8 ovarian; 103% with OVCAR-5 ovarian; 92.6% in the test on OVCAR-4 ovarian; 93% in the test on SK-OV-3 ovarian. The growth is 102% with IGROV1 ovarian, 107% in the test with OVCAR-3 ovarian, 96.3% in the test on HS 578T breast and 103% with NCI/ADR-RES ovarian.

Consider `CCN(CC)CCOC(COc1cc(C)cc(C)c1)COc1cc(C)cc(C)c1`, for which the growth in the test on SR leukemia was -20.8% (active); in the test with RPMI-8226 leukemia, 0.427% (active); with OVCAR-8 ovarian, 58.6%; with OVCAR-5 ovarian, 55.6%; in the test on OVCAR-4 ovarian, 50.9%; in the test on SK-OV-3 ovarian, 67.1%. For the same compound, the growth was 12.6% with IGROV1 ovarian, 58.4% in the test on OVCAR-3 ovarian, 61.6% in the test with HS 578T breast and 41.5% with NCI/ADR-RES ovarian.

For the compound `COc1cccc(CNCCN2C(=O)c3ccc4c5c(ccc(c35)C2=O)C(=O)N(CCNCc2cccc(OC)c2)C4=O)c1`, the growth is -27.8% (active) with SR leukemia; -14.8% (active) in the test with RPMI-8226 leukemia; 68.3% in the test with OVCAR-8 ovarian; 120% with OVCAR-5 ovarian; 75.9% with OVCAR-4 ovarian; 114% with SK-OV-3 ovarian. In addition, the growth with IGROV1 ovarian was 75.9%; in the test with OVCAR-3 ovarian it was 24.6%; in the test with HS 578T breast, 121%; with NCI/ADR-RES ovarian it was 88.8%.

With `COc1cc(-c2cc(=O)oc3cc(O)ccc23)cc(OC)c1OC`, the growth in the test with SR leukemia was 97.6%; in the test with RPMI-8226 leukemia, 41.8%; in the test with OVCAR-8 ovarian, 84.9%; with OVCAR-5 ovarian, 103%; with OVCAR-4 ovarian, 73%; in the test on SK-OV-3 ovarian, 135%. In addition, the growth in the test with IGROV1 ovarian was 94%; in the test on OVCAR-3 ovarian, 88.4%; with HS 578T breast, 88.5%; in the test on NCI/ADR-RES ovarian it was 88.3%.

Consider `COc1ccc(Nn2c(SCC(=O)Nc3nc(-c4ccc(Cl)cc4)cs3)nc(C)c2C)cc1`, for which the growth is 40.3% in the test with SR leukemia; 35.7% in the test with RPMI-8226 leukemia; 43.9% with OVCAR-8 ovarian; 111% with OVCAR-5 ovarian; 37% in the test on OVCAR-4 ovarian; 77.8% in the test on SK-OV-3 ovarian. The growth was 70.9% in the test with IGROV1 ovarian, 60.7% with OVCAR-3 ovarian, 86.1% in the test on HS 578T breast and 23.1% in the test with NCI/ADR-RES ovarian.

As to `CC1(C)CC[C@]2(C(=O)NCC#CCN3CCOCC3)CC[C@]3(C)C(=CC[C@@H]4[C@@]5(C)Cc6c([nH]c7ccccc67)C(C)(C)[C@@H]5CC[C@]43C)[C@@H]2C1`, the growth in the test with SR leukemia is 90.9%; with RPMI-8226 leukemia, 57.9%; in the test on OVCAR-8 ovarian, 90.8%; in the test on OVCAR-5 ovarian, 99.6%; with OVCAR-4 ovarian, 91%; in the test on SK-OV-3 ovarian, 97.8%. In addition, the growth was 116% with IGROV1 ovarian, 95.1% in the test with OVCAR-3 ovarian, 107% in the test with HS 578T breast and 97% in the test with NCI/ADR-RES ovarian.

For `Nc1nc(N)nc(NCc2ccccc2)n1`, the growth was 89% in the test on SR leukemia; 107% in the test with RPMI-8226 leukemia; 117% with OVCAR-8 ovarian; 103% with OVCAR-5 ovarian; 128% in the test with OVCAR-4 ovarian; 115% with SK-OV-3 ovarian. The growth was 109% in the test with IGROV1 ovarian, 105% with OVCAR-3 ovarian, 120% in the test with HS 578T breast and 100% in the test with NCI/ADR-RES ovarian.

For `O=C1OC(=O)C2C1CC=CC2c1ccccc1` (stereo not given), the growth is 55% in the test with SR leukemia; 93.8% in the test with RPMI-8226 leukemia; 95.3% in the test on OVCAR-8 ovarian; 85.6% with OVCAR-5 ovarian; 83.4% in the test with OVCAR-4 ovarian; 81.8% in the test with SK-OV-3 ovarian. Also, the growth in the test on IGROV1 ovarian is 84.6%; with OVCAR-3 ovarian it was 104%; in the test with HS 578T breast, 76.7%; in the test on NCI/ADR-RES ovarian it was 91.1%.

Take `COc1nc(N)nc(-n2c(-c3ccc(C)cc3)nc3ccccc32)c1NCc1ccc(C)cc1`: the growth is 80.5% in the test with SR leukemia; 81.2% in the test on RPMI-8226 leukemia; 94.1% with OVCAR-8 ovarian; 88.5% in the test on OVCAR-5 ovarian; 95% in the test on OVCAR-4 ovarian; 110% with SK-OV-3 ovarian. The growth in the test on IGROV1 ovarian is 80.1%; in the test with OVCAR-3 ovarian, 111%; with HS 578T breast it was 83.6%; in the test on NCI/ADR-RES ovarian it was 90.1%.

`Cc1ccc(C(c2c(O)c3cc(Br)ccc3[nH]c2=O)c2c(O)c3cc(Br)ccc3[nH]c2=O)cc1`: the growth in the test on SR leukemia is 97.3%; in the test with RPMI-8226 leukemia it was 73.2%; with OVCAR-8 ovarian, 96%; in the test on OVCAR-5 ovarian, 104%; in the test on OVCAR-4 ovarian, 81.7%; with SK-OV-3 ovarian, 86.1%. The growth in the test on IGROV1 ovarian is 89.6%; with OVCAR-3 ovarian it was 86.7%; with HS 578T breast it was 82.4%; in the test on NCI/ADR-RES ovarian it was 101%.

Regarding `COc1ccc(C(=O)/C=C/c2cn(Cc3ccc(Cl)cc3)c3ccccc23)cc1`, the growth is 20.1% in the test with SR leukemia; 70.7% in the test on RPMI-8226 leukemia; 71% with OVCAR-8 ovarian; 13.4% in the test on OVCAR-5 ovarian; 76.3% with OVCAR-4 ovarian; 57.4% with SK-OV-3 ovarian. The growth in the test on IGROV1 ovarian is 23.7%; in the test with OVCAR-3 ovarian, 57.6%; in the test on HS 578T breast, 60%; in the test with NCI/ADR-RES ovarian, 38.4%.

`COc1c(Cl)cc(Cl)c2ccc(C=C3C(=O)NC(=S)NC3=O)nc12`: the growth in the test on SR leukemia was 99%; in the test with RPMI-8226 leukemia, 105%; with OVCAR-8 ovarian, 109%; in the test on OVCAR-5 ovarian, 109%; in the test on OVCAR-4 ovarian, 109%; in the test on SK-OV-3 ovarian it was 106%. The growth in the test with IGROV1 ovarian is 108%; in the test on OVCAR-3 ovarian, 103%; in the test with HS 578T breast, 102%; in the test with NCI/ADR-RES ovarian it was 100%.

For `CN1CCN(CCCOc2ccc3ncnc(Nc4ccc(Oc5cccc(C(F)(F)F)c5)c(Cl)c4)c3c2)CC1`, the growth is 4.03% (active) with SR leukemia; -21.6% (active) in the test with RPMI-8226 leukemia; 24.6% in the test on OVCAR-8 ovarian; 5.84% (active) with OVCAR-5 ovarian; 2.72% (active) with OVCAR-4 ovarian; 21.4% in the test on SK-OV-3 ovarian. The growth in the test with IGROV1 ovarian was -53.7% (active); with OVCAR-3 ovarian, 30.2%; with HS 578T breast it was 26.8%; in the test with NCI/ADR-RES ovarian, 34.8%.
